Results filed as inconclusive are left out. Activity calls are given as the source filed them. Unless noted, calls follow the shape of the dose curve; as a rule, active = well fitted curve in the direction sought with a large enough effect; inconclusive = small, poorly fitted or top-dose-only effect, or another doubt; inactive = no such curve, though single readings can be large; an effect the other way counts as inactive or inconclusive.
Assays:
[1] = qHTS for differential inhibitors of proliferation of Plasmodium falciparum line 7G8 (AID 1815);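 also: parasite growth measured after three days of incubation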; also: potency is read from the fitted curve at half-maximal effect
[2] = qHTS for differential inhibitors of proliferation of Plasmodium falciparum line GB4 (AID 1816); settings: Potency: Plasmodium falciparum GB4 proliferation inhibition;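 also: parasite growth measured after 72 h incubation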; also: potency is read from the fitted curve at half-maximal effect
[3] = qHTS for differential inhibitors of proliferation of Plasmodium falciparum line 3D7 (AID 1876); also: potency is read from the fitted curve at half-maximal effect
[4] = qHTS for differential inhibitors of proliferation of Plasmodium falciparum line D10 (AID 1877);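 also: parasites grown with compound for 72 h before DNA staining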; also: potency is read from the fitted curve at half-maximal effect
[5] = qHTS for differential inhibitors of proliferation of Plasmodium falciparum line Dd2 (AID 1882); settings: Potency: Plasmodium falciparum Dd2 proliferation inhibition; also: nearly all actives have a fitted effect of over 65% in size; also: potency is read from the fitted curve at half-maximal effect
In short: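 RBC culture, 0.3% parasitemia / 2.5% Hct final; cpd added by pin tool in DMSO; 72 h, 37 C, 5% CO2; lysis buffer + SYBR Green I, o/n RT dark; FI 485/535; norm. to artemisinin 0.29 uM and DMSO.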

[6] = qHTS for differential inhibitors of proliferation of Plasmodium falciparum line W2 (AID 1883); settings: Potency: Plasmodium falciparum W2 proliferation inhibition;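 also: parasites grown with compound for 72 h before lysis and staining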; also: potency is read from the fitted curve at half-maximal effect
[7] = qHTS for differential inhibitors of proliferation of Plasmodium falciparum line HB3 (AID 1886); settings: Potency: Plasmodium falciparum HB3 proliferation inhibition;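 also: parasites grown with compound for 72 h before SYBR Green readout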; also: potency is read from the fitted curve at half-maximal effect
[8] = biological target: Ferritin light chain (Equus caballus) (UniProt P02791); experiment: qHTS Validation Assay for Identification of Novel General Anesthetics (AID 2323); also: series mostly up to about 77 µM
In short: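 Normalized fluorescence response, scaled between free 1-AMA and 1-AMA/apoferritin complex, fitted to a four-parameter Hill equation for concentration-effect values. Binding mix: 10 uM horse-spleen apoferritin, 50% saturated 1-AMA in PBS; read 380/535 nm after 10 min.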

[9] = biological target: ATP-dependent DNA helicase Q1 (Homo sapiens) (UniProt P46063); experiment: qHTS Validation Assay for Inhibitors of RecQ-Like Dna Helicase 1 (RECQ1) (AID 2353); also: potency is read from the fitted curve at half-maximal effect
In short: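 RECQ1T1 50 nM; forked duplex (20 bp + 30-nt ss tails) 200 nM, ATP 2 mM final; pH 8.0, 2 mM MgCl2, 2.5 ug/ml poly(dI-dC); 15 min compound preincubation; discontinuous kinetic read over 2 h at RT.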

[10] = Cytometric Cell-Based qHTS for Inhibitors of the mTORC1 Signaling Pathway in MEF (Tsc2-/-, p53-/-) Cells (AID 2660);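 also: percent of cells above a phospho-rpS6 to PI ratio cutoff in each well; series mostly up to about 38 µM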
In short: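 Tsc2-/-, p53-/- MEFs (empty vector) exposed to compound 24 h at 37 C, fixed, stained with Alexa-488 anti-phospho-rpS6 Ser235/236 and propidium iodide. Acumen laser scanning; phospho-S6/PI ratio thresholded against 7.5 nM rapamycin, reported as % positive cells.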

[11] = High Content Imaging Cell-Based qHTS for Inhibitors of the mTORC1 Signaling Pathway in MEF (Tsc2-/-, p53-/-) Cells (AID 2666);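 also: percent of cells scored positive for phospho-rpS6 Ser235/236 immunostaining by imaging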
In short: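 Inhibition of rpS6 phosphorylation is measured by immunofluorescence imaging in empty-vector Tsc2-/-, p53-/- mouse embryonic fibroblasts after 24 hrs compound exposure at 37 degree Celsius. Results are reported as % positive cells per well.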

[12] = biological target: Ubiquitin carboxyl-terminal hydrolase 2 (Homo sapiens) (UniProt O75604); experiment: qHTS Validation Assay for Inhibitors of Ubiquitin-specific Protease USP2a Using CHOP2 as the Reporter (AID 463106)
In short: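 Inhibition is expressed relative to NEM as the full-inhibition control, with concentration-response curves classed by fit quality, magnitude and activity. Enzyme (USP2 core, 10nM) meets 25nM Ub-CHOP2 after compound preincubation; readings are taken at 60min.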

[13] = biological target: DNA polymerase III PolC-type (Bacillus subtilis (strain 168)) (UniProt P13267); experiment: qHTS Validation Assay for the Inhibitors of DNA Replication in Gram-Positive Bacteria (AID 485295);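 also: reconstituted holoenzyme with PolC plus beta clamp SSB and primase; PicoGreen fluorescence of double-stranded DNA made on primed circular M13 template; series mostly up to about 57 µM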
In short: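 Inhibition of DNA synthesis by the reconstituted PolC holoenzyme, monitored through PicoGreen staining of dsDNA formed from ssM13Gori, dNTPs and NTPs, with compound preincubation and room-temperature reaction.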

[14] = biological target: Tumor susceptibility gene 101 protein (Homo sapiens) (UniProt Q99816); experiment: qHTS Validation Assay for Iinhibitors of HIV-1 Budding by Blocking the Interaction of PTAP/TSG101 (AID 485342; calls by dose curve)
In short: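 Compound wells held the Tsg101 binding domain (10 uM) and a FITC-conjugated PTAP peptide (50 nM) in buffer at pH 7.5 containing 0.15 M NaCl and 0.01% Tween 20; polarization was recorded after 20 min, r.t.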

[15] = qHTS Assay for Modulators of Human Peripheral Myelin Protein 22 (PMP22) Expression/Activity (AID 1967; active = well fitted curve in the direction sought with a large enough effect in the signal ratio; the % refers to the signal ratio)
In short: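 Engineered MSC80 cells, Pmp22-promoter green and EF-alpha red luciferase reporters; 24h compound treatment at 37 °C. Concentration-response fits on green, red and ratio signals, each overlap-corrected, with %Activity normalized to untreated wells.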

[16] = biological target: RecQ-like DNA helicase BLM (Homo sapiens) (UniProt P54132); experiment: qHTS Validation Assay for Inhibitors of Bloom's syndrome helicase (BLM) (AID 2364)
In short: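 BLM 50 nM in 25 mM Tris-HCl pH 8.0, 5 mM NaCl, 2 mM MgCl2, 1 mM DTT, 0.01% Tween-20, 2.5 ug/ml poly(dI-dC); 15 min cpd preinc, RT. Start: 200 nM forked DNA + 2 mM ATP (final). TAMRA read, 2 reads 2 h apart.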

[17] = High Content Imaging Cell-Based qHTS for Inhibitors of the mTORC1 Signaling Pathway in MEF Cells (AID 2667);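 also: Tsc2-/- p53-/- MEFs stably re-expressing wild-type Tsc2 exposed 24 h; series mostly up to about 38 µM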
In short: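 Fixed-cell imaging of phospho-S6 (Ser235/236, Alexa-488) after 24 hrs of compound treatment at 37 degree Celsius. Signal was normalized to Hoechst, and thresholds from the highest and lowest wells split cells into % active versus % non-active.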

[18] = Cytometry Cell-Based qHTS for Inhibitors of the mTORC1 Signaling Pathway in MEF cells (AID 2668);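 also: Tsc2-/- p53-/- mouse embryonic fibroblasts stably re-expressing wild-type Tsc2; percent cells positive for phospho-rpS6 Ser235/236 relative to propidium iodide stain; series mostly up to about 38 µM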
In short: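 In MEFs grown in DMEM + 10% FBS, a 24 hrs compound exposure preceded imaging of phospho-rpS6 Ser235/236 by laser-scanning cytometry.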

[19] = Validation screen for small molecules that induce DNA re-replication in MCF 10A normal breast cells (AID 463097); also: nearly all actives have a fitted effect of over 60% in size
In short: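 Following 48 hr compound incubation (37 C, 5% CO2), MCF 10A cells receive Hoechst for 40 min at 37 C. Nuclei are then scanned (excitation 405 nm, emission 500-530 nm) for total fluorescence intensity.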

Measured: Potency

Sequence of RecQ-like DNA helicase BLM (Homo sapiens) (P54132 whole entry, looked up): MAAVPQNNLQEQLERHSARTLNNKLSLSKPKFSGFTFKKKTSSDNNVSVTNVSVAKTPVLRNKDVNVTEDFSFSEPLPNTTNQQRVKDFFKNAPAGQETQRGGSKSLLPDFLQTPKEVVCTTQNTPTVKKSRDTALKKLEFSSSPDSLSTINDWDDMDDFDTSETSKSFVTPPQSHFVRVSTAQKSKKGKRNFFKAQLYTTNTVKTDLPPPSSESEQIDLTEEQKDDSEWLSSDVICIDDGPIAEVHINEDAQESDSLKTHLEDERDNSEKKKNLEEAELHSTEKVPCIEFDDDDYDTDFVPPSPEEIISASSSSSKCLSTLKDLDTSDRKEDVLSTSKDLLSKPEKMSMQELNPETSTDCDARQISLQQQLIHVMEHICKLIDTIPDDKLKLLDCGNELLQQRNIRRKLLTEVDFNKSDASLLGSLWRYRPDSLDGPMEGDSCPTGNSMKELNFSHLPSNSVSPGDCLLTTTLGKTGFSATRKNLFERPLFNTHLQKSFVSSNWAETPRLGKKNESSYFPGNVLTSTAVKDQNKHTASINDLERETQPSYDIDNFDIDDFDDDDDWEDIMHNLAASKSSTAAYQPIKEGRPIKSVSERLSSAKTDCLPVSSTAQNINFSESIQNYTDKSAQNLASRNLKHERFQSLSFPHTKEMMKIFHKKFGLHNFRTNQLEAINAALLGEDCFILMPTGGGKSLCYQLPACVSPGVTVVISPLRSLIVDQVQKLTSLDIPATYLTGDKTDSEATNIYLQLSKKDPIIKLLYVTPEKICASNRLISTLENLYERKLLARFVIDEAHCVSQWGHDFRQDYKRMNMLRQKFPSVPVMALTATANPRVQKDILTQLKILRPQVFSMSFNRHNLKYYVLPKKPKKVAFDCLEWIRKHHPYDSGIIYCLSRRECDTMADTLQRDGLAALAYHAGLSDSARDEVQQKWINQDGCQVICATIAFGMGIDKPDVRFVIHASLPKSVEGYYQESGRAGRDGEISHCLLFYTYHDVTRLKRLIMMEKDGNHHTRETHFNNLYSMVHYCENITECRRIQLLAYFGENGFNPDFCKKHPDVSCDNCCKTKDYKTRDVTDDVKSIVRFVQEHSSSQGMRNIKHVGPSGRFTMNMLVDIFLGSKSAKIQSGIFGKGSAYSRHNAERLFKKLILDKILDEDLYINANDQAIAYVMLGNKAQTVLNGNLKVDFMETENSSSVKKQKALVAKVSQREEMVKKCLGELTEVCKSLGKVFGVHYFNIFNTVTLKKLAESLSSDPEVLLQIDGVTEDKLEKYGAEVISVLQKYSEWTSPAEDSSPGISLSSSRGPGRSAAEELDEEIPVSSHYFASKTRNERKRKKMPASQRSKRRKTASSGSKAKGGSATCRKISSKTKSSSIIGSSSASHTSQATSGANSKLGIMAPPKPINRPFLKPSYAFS
Sequence of Ferritin light chain (Equus caballus) (P02791 2-175 limits assumed): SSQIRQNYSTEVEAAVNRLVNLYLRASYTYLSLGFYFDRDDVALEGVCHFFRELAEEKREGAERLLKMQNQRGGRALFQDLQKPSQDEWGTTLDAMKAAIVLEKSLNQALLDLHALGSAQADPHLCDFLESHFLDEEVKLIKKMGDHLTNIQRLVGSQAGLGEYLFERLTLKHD
Sequence of DNA polymerase III PolC-type (Bacillus subtilis (strain 168)) (P13267 whole entry, looked up): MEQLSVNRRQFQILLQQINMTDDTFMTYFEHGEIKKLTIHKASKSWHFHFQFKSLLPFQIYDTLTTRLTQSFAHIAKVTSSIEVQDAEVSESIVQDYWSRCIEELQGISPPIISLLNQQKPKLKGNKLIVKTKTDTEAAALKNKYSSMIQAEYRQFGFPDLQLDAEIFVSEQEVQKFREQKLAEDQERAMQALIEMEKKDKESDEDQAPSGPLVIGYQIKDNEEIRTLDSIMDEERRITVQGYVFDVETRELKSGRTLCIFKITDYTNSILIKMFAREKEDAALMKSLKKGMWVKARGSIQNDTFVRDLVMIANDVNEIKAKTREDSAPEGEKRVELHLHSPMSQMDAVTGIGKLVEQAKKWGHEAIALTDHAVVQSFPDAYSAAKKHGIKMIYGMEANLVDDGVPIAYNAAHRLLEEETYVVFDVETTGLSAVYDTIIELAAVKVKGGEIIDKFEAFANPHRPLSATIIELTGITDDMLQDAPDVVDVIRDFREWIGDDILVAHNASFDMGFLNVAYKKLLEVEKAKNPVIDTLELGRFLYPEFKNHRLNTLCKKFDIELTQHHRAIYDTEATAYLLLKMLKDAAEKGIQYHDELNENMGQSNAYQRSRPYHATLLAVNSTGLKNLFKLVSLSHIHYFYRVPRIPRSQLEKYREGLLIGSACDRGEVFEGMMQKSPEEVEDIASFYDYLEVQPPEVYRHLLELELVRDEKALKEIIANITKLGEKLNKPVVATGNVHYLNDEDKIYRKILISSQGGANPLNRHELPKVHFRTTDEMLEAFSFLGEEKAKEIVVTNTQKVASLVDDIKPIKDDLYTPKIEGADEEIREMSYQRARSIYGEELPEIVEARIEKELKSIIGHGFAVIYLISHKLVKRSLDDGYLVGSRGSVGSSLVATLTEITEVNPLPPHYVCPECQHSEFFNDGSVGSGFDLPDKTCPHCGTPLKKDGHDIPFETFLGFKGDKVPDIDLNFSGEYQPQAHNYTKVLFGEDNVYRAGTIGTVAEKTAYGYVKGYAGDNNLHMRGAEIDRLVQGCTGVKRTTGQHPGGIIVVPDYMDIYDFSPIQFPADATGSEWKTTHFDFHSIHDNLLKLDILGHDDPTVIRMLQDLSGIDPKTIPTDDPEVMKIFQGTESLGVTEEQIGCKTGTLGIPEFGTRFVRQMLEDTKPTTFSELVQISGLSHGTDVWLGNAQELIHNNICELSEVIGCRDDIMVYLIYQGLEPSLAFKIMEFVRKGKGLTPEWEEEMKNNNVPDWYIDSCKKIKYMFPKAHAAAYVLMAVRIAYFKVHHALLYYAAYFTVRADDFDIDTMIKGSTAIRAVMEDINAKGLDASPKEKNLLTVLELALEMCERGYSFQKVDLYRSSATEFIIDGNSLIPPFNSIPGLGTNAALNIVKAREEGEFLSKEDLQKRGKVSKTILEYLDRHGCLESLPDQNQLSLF
Sequence of ATP-dependent DNA helicase Q1 (Homo sapiens) (P46063 whole entry, looked up): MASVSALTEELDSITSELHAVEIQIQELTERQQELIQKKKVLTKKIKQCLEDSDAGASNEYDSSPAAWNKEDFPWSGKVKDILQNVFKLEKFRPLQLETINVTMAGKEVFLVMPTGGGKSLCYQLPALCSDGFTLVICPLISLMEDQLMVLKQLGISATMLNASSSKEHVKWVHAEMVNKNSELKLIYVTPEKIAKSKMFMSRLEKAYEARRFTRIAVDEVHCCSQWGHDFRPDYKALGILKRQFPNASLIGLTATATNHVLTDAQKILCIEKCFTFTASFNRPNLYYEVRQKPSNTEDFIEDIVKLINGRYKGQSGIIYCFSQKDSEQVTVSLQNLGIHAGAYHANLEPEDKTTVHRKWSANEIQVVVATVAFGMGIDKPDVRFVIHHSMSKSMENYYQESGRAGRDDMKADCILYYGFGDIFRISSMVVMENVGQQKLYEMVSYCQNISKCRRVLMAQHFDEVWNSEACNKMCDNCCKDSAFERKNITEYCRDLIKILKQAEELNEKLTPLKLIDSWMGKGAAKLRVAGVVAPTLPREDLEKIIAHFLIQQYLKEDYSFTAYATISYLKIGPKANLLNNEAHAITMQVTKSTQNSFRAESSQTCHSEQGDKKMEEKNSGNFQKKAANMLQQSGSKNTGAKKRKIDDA
Sequence of Ubiquitin carboxyl-terminal hydrolase 2 (Homo sapiens) (O75604 whole entry, looked up): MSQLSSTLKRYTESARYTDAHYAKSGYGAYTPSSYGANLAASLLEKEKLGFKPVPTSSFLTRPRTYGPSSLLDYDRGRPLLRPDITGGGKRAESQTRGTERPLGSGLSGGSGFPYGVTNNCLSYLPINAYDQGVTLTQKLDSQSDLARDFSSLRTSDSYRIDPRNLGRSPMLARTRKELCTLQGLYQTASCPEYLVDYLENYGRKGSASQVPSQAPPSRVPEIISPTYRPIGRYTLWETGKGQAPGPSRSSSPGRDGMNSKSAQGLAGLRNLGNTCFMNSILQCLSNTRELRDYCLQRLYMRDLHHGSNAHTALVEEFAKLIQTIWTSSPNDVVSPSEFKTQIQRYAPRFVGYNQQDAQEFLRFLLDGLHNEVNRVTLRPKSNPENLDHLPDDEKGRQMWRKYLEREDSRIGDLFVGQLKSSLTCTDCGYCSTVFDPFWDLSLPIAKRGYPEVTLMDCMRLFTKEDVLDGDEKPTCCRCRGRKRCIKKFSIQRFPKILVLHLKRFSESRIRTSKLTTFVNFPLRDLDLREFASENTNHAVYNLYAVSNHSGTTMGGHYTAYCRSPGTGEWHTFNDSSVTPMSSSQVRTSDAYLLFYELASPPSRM
Sequence of Tumor susceptibility gene 101 protein (Homo sapiens) (Q99816 whole entry, looked up, the tested form may be a part): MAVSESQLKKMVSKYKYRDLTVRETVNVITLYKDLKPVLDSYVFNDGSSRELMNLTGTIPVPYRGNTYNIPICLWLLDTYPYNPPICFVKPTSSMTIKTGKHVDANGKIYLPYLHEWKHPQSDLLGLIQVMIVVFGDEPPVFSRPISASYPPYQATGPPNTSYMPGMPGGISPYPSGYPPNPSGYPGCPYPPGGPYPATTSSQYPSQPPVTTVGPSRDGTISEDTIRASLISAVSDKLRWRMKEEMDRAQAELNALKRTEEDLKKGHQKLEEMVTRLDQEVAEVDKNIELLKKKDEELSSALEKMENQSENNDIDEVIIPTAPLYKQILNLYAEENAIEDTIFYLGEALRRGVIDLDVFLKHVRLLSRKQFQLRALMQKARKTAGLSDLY

CC(CN1c2ccccc2Sc2ccccc21)N(C)C (stereo not given)
active: [1] 7.08 µM | [2] 6.31 µM | [3] 14.1 µM | [4] 14.1 µM | [5] 5.01 µM | [6] 2.24 µM | [7] 11.2 µM
inactive: [8] | [9] | [10] | [11] | [12] | [13] | [14]

C=Cc1c(C)c2cc3[nH]c(cc4nc(cc5nc(cc1[nH]2)C(C)=C5CCC(=O)O)C(CCC(=O)O)=C4C)c(C)c3C=C
active: [9] 11.2 µM
not listed: [8] | [12]
inactive: all other assays above

CC(CN(C)C)CN1c2ccccc2CCc2ccccc21 (stereo not given)
active: [1] 8.91 µM | [2] 5.62 µM | [3] 8.91 µM | [4] 11.2 µM | [6] 6.31 µM | [7] 11.2 µM
not listed: [5] | [15]
inactive: all other assays above

OCc1cc(C(O)CNCCCCCCOCCCCc2ccccc2)ccc1O (stereo not given)
inactive: [9] | [10] | [11] | [12] | [13] | [14]
active: [1] 8.91 µM | [2] 8.91 µM | [3] 8.91 µM | [4] 12.6 µM | [6] 7.08 µM | [7] 10 µM

C[C@]12CC[C@@H]3c4ccc(O)cc4CC[C@H]3[C@@H]1CCC2=O
active: [1] 3.98 µM | [6] 11.2 µM
not listed: [2] | [3] | [4] | [5] | [7] | [15] | [16]
inactive: all other assays above

CN(C)CC[C@@H](c1ccc(Cl)cc1)c1ccccn1
active: [1] 2.51 µM | [5] 3.98 µM | [6] 1 µM
not listed: [2] | [15] | [16]
inactive: all other assays above

NC1CCN(c2cccc(Cl)n2)CC1
active: [2] 12.6 µM | [6] 5.62 µM
not listed: [5] | [15] | [16]
inactive: all other assays above

CN1CCN(C2Cc3ccccc3Sc3ccc(Cl)cc32)CC1 (stereo not given)
inactive: [9] | [16] | [11] | [12] | [13] | [14]
active: [1] 6.31 µM | [2] 11.2 µM | [3] 10 µM | [6] 5.01 µM | [7] 10 µM

CCN(CC)CCNC(=O)c1cc(Cl)c(N)cc1OC
not listed: [6] | [8]
inactive: all other assays above

C#CCN(C)Cc1ccccc1
not listed: [6] | [15] | [16]
inactive: all other assays above

CC(C)(C)c1onc(OCP(=O)(O)O)c1CC(N)C(=O)O (stereo not given)
not listed: [6] | [16]
inactive: all other assays above
